Experimental data reported in PubChem BioAssay (EPA / NIEHS).
Results filed as inconclusive are left out. Some compounds were tested as several samples or in several runs, with calls that do not always agree. Active and inactive are the calls of the source. How the source made its calls, unless noted: active means hit-call score of the fitted dose curve at least 0.9, where 1 is the maximum; inactive means score below 0.9.

Key:
[1] = biological target: Hepatocyte nuclear factor 4-alpha (Homo sapiens) (UniProt P41235); experiment: ATG_HNF4a_TRANS: Attagene TRANS-FACTORIAL HepG2 Assay for human Hepatocyte Nuclear Factor 4 alpha (HNF4a) (AID 2282982; active means hit-call score of the fitted dose curve at least 0.9, where 1 is the maximum); conditions: HepG2 HNF4a transactivation reporter, mRNA readout
Method in brief: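 Multiplexed reporter assay: transfected HepG2, 24 h exposure, total RNA → oligo(dT) RT → PCR → 6-FAM extension → HpaI digest → CE fluorescence. DMSO = negative control.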

[2] = ATG_M_06_TRANS: Attagene TRANS-FACTORIAL HepG2 Assay for M06 Transcription Factor (Internal Marker) (AID 2282983; active means hit-call score of the fitted dose curve at least 0.9, where 1 is the maximum;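 further: reporter transcript level by RT-PCR then capillary electrophoresis fluorescence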); conditions: HepG2 Attagene TRANS M06 internal marker reporter
Method in brief: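 Background-control reporter readout: after 24 h chemical exposure of transiently transfected HepG2 (GAL4-UAS reporter units), mRNA quantified by RT-PCR with fluorescent labeling and capillary electrophoresis. Gain-of-signal fitting against DMSO baseline.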

[3] = ATG_M_32_TRANS: Attagene TRANS-FACTORIAL HepG2 Assay for M32 Transcription Factor (Internal Marker) (AID 2282984; active means hit-call score of the fitted dose curve at least 0.9, where 1 is the maximum;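 further: transcript level of a background control reporter unit measured by RT-PCR and capillary electrophoresis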); conditions: HepG2 Attagene TRANS M32 internal marker reporter
Method in brief: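 Cell-based TRANS-format assay in HepG2: exogenous chimeric GAL4 reporter units transiently expressed, compounds applied 24 h. Reporter mRNA detected by RT-PCR plus capillary electrophoresis; this readout is an internal background marker.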

[4] = biological target: Nuclear receptor subfamily 4 group A member 2 (Homo sapiens) (UniProt P43354); experiment: ATG_NURR1_TRANS: Attagene TRANS-FACTORIAL HepG2 Assay for human Nuclear Receptor Related Protein 1 (NURR1) (AID 2282985; active means hit-call score of the fitted dose curve at least 0.9, where 1 is the maximum); conditions: HepG2 Attagene TRANS reporter, mRNA readout
Method in brief: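 Measures transcriptional activation by an exogenous NR-Gal4 chimera in transfected HepG2 liver cells. After 24 h, reporter RNA is reverse-transcribed, amplified and resolved by capillary electrophoresis; DMSO defines baseline.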

[5] = biological target: Transcriptional activator Myb (Homo sapiens) (UniProt P10242); experiment: ATG_Myb_CIS: Attagene CIS-FACTORIAL HepG2 Assay for human Myeloblastosis (Myb) Proto-Oncogene Transcription Factor (AID 2282986); conditions: HepG2 Attagene CIS-FACTORIAL Myb reporter transcription; actives raise or lower the signal
Method in brief: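 Endogenous transcription factor activity at a Myb-responsive cis element is reported in human liver HepG2 cells after 24 h chemical treatment. Reporter mRNA is detected by RT-PCR and capillary electrophoresis fluorescence, with DMSO as baseline.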

[6] = biological target: Nuclear respiratory factor 1 (Homo sapiens) (UniProt Q16656); experiment: ATG_NRF1_CIS: Attagene CIS-FACTORIAL HepG2 Assay for human Nuclear Respiratory Factor 1 (NRF1) Orphan Gene (AID 2282987); conditions: HepG2 NRF1 cis-element reporter, Attagene multiplex; actives raise or lower the signal
Method in brief: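 Human hepatoma HepG2 cells carrying transfected promoter-regulated reporter units were incubated with test chemicals for 24 h. Reporter transcripts were measured by RT-PCR plus capillary electrophoresis, and endpoints derived by bidirectional fitting with DMSO as baseline.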

[7] = ATG_NFI_CIS: Attagene CIS-FACTORIAL HepG2 Assay for human Nuclear Factor I (NFI) (AID 2282989); conditions: HepG2 cis-regulatory reporter, NFI response element transcription; actives raise or lower the signal
Method in brief: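 HepG2 cells transiently transfected with cis-element-driven multiplexed reporter transcription units, dosed for 24 h. Reporter mRNA quantified by RT-PCR, fluorescent labelling, HpaI digestion and capillary electrophoresis; bidirectional fit versus DMSO baseline.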

[8] = biological target: Myc proto-oncogene protein (Homo sapiens) (UniProt P01106); experiment: ATG_Myc_CIS: Attagene CIS-FACTORIAL HepG2 Assay for human Myelocytomatosis (Myc) Proto-Oncogene Transcription Factor (AID 2282990); conditions: HepG2, Attagene cis-reporter transcription factor activity; actives raise or lower the signal
Method in brief: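 HepG2, transient MRTU transfection (cis promoters, endogenous TFs); 24 h dosing; TriZol RNA → oligo(dT) RT → PCR → 6-FAM primer extension → HpaI cut → CE. Bidirectional fit vs DMSO.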

[9] = ATG_NF_kB_CIS: Attagene CIS-FACTORIAL HepG2 Assay for human Nuclear Factor Kappa B (NF-kB) (AID 2282991); conditions: HepG2 Attagene cis-factorial NF-kB reporter mRNA; actives raise or lower the signal
Method in brief: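 Multiplexed cis-reporter assay in transiently transfected HepG2. 24 h treatment; RNA isolated, RT-PCR, labelled fragments resolved by CE. DMSO baseline.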

[10] = ATG_NRF2_ARE_CIS: Attagene CIS-FACTORIAL HepG2 Assay for human Nuclear Factor Erythroid 2 Related Factor 2 (NFR2) response to Antioxidant Response Elements (ARE) (AID 2282992); conditions: HepG2 Attagene ARE/NRF2 reporter, transcription factor activity; actives raise or lower the signal;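 on AC50: reporter mRNA level measured by RT-PCR and capillary electrophoresis fluorescence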
Method in brief: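 Fluorescence intensity of reporter-specific cDNA fragments, separated by capillary electrophoresis, reflects mRNA induction in transfected HepG2 cells at 24 h. Activity is fitted bidirectionally, DMSO serving as baseline.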

[11] = ATG_Oct_MLP_CIS: Attagene CIS-FACTORIAL HepG2 Assay for human Octamer-Binding Transcription Factor (Oct) (AID 2282993); conditions: HepG2 Attagene cis-factorial Oct reporter, mRNA; actives raise or lower the signal
Method in brief: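 HepG2 cells transiently transfected with cis-promoter-driven multiplexed reporter transcription units, dosed for 24 h. Reporter mRNA quantified by RT-PCR, fluorescent labelling, HpaI digestion and capillary electrophoresis; bidirectional fits versus DMSO baseline.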

[12] = biological target: Cellular tumor antigen p53 (Homo sapiens) (UniProt P04637); experiment: ATG_p53_CIS: Attagene CIS-FACTORIAL HepG2 Assay for human p53 Transcription Factor (AID 2282994); conditions: HepG2 p53 cis-element reporter, Attagene mRNA; actives raise or lower the signal
Method in brief: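 Transiently transfected HepG2 (multiple cis reporter transcription units); exposure 24 h; reporter RNA via RT-PCR, 6-FAM extension, 2 h HpaI digest at 37 C, CE detection; DMSO baseline.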

[13] = BSK_3C_TissueFactor: BioMAP Diversity Plus: 3C Assay for Tissue Factor Biomarker Activity (AID 2282997); conditions: BioMAP 3C HUVEC, tissue factor biomarker readout; actives raise or lower the signal
Method in brief: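 Tissue factor on primary human umbilical vein endothelium was read by ELISA 24 h after dosing, gain or loss relative to DMSO. Cytotoxicity ran alongside via SRB (0.1%, TCA-fixed, 560 nm).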

[14] = BSK_3C_uPAR: BioMAP Diversity Plus: 3C Assay for Urokinase-type plasminogen activator receptor (uPAR) Biomarker Activity (AID 2282998); conditions: BioMAP 3C HUVEC, uPAR biomarker ELISA; actives raise or lower the signal
Method in brief: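 Human umbilical vein endothelial primary cells were exposed to test chemical for 24 h. Cell-surface uPAR was then quantified by ELISA, and responses were fitted bidirectionally against DMSO as negative control and baseline.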

[15] = BSK_3C_VCAM1: BioMAP Diversity Plus: 3C Assay for Vascular cell adhesion molecule 1 (VCAM1) Biomarker Activity (AID 2282999); conditions: BioMAP 3C HUVEC, VCAM1 ELISA, cytokine-stimulated; actives raise or lower the signal
Method in brief: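 Activity fitted in both directions relative to DMSO, with ELISA measurement of the surface marker on primary HUVEC (3C) at 24 h post-treatment; parallel SRB staining (0.1% SRB, TCA-fixed, 560 nm) flagged overt cytotoxicity.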

[16] = BSK_4H_Eotaxin3: BioMAP Diversity Plus: 4H Assay for Eotaxin 3 Biomarker Activity (AID 2283000); conditions: primary human endothelial cells (HUVEC); actives raise or lower the signal
Method in brief: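 Human umbilical vein endothelial cells (BSK_4H system) dosed with test chemical; Eotaxin-3 (CCL26) measured by ELISA 24 h after dosing. Bidirectional curve fitting relative to DMSO negative control as baseline.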

[17] = biological target: Oxysterols receptor LXR-beta (Homo sapiens) (UniProt P55055); experiment: ATG_LXRb_TRANS: Attagene TRANS-FACTORIAL HepG2 Assay for human Liver X Receptor beta (LXRb) (AID 2282981; active means hit-call score of the fitted dose curve at least 0.9, where 1 is the maximum); conditions: HepG2 Attagene TRANS GAL4-LXRb reporter, mRNA
Method in brief: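 After 24 h of chemical treatment, transfected HepG2 cells yield total RNA; reporter cDNA is PCR-amplified, FAM-labelled, HpaI-cut and run on capillary electrophoresis. Signal reflects chimeric LXRb-Gal4 activity on GAL4-UAS reporters.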

[18] = biological target: human Peroxisome Proliferator-activated Receptor alpha (PPARa), PPARA (gene 5465) (UniProt Q07869); experiment: ATG_PPARa_TRANS: Attagene TRANS-FACTORIAL HepG2 Assay for human Peroxisome Proliferator-activated Receptor alpha (PPARa) (AID 2283001; active means hit-call score of the fitted dose curve at least 0.9, where 1 is the maximum)
Method in brief: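 Transfected HepG2 cells treated with test chemical for 24 h. RNA isolated, reverse-transcribed with oligo(dT), PCR-amplified, FAM-labelled and HpaI-digested. Fragments sized by capillary electrophoresis; gain-of-signal fit relative to DMSO.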

[19] = biological target: Bile acid receptor (Homo sapiens) (UniProt Q96RI1); experiment: ATG_FXR_TRANS: Attagene TRANS-FACTORIAL HepG2 Assay for Farnesoid X Receptor (FXR) (AID 2282979; active means hit-call score of the fitted dose curve at least 0.9, where 1 is the maximum;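 further: hits raise reporter mRNA above DMSO so AC50 marks FXR activation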); conditions: HepG2 Attagene TRANS FXR-GAL4 reporter transcription
Method in brief: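 Reporter transcripts from transfected HepG2 cells were measured 24 h after dosing, using RT-PCR with capillary electrophoresis of 6-FAM-labelled fragments. The read-out reflects activity of exogenous FXR-Gal4 chimera on GAL4-UAS units, with induction relative to DMSO.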

Measured: AC50

Sequence of human Peroxisome Proliferator-activated Receptor alpha (PPARa), PPARA (gene 5465) (Q07869 whole entry, looked up, the tested form may be a part): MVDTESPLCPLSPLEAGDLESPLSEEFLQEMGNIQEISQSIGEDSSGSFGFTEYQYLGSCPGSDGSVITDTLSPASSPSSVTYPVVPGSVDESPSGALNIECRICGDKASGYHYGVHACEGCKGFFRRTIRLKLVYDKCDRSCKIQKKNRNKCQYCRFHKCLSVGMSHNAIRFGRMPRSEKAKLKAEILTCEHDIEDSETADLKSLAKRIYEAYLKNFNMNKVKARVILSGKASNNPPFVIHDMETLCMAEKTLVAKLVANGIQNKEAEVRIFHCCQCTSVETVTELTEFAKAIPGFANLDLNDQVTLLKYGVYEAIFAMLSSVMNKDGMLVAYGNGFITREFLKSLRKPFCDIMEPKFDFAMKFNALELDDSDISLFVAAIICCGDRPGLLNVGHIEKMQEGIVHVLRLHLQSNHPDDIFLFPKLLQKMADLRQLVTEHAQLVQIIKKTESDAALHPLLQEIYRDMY
Sequence of Nuclear receptor subfamily 4 group A member 2 (Homo sapiens) (P43354 whole entry, looked up, the tested form may be a part): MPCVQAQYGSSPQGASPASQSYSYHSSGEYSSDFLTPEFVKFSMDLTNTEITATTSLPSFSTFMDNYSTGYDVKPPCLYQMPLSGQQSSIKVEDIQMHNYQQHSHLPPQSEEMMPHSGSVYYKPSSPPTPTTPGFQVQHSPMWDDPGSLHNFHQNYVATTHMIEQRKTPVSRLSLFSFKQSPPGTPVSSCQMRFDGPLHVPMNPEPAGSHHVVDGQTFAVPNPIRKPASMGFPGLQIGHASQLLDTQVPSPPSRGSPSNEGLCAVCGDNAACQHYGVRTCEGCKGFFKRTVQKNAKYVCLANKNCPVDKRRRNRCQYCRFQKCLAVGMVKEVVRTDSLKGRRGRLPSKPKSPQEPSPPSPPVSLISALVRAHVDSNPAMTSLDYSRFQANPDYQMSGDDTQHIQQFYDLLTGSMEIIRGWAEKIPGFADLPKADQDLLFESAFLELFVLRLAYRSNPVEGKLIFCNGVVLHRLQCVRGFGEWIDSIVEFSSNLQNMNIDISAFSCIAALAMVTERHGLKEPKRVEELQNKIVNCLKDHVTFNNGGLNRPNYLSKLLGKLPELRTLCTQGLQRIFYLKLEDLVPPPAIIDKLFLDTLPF
Sequence of Myc proto-oncogene protein (Homo sapiens) (P01106 whole entry, looked up): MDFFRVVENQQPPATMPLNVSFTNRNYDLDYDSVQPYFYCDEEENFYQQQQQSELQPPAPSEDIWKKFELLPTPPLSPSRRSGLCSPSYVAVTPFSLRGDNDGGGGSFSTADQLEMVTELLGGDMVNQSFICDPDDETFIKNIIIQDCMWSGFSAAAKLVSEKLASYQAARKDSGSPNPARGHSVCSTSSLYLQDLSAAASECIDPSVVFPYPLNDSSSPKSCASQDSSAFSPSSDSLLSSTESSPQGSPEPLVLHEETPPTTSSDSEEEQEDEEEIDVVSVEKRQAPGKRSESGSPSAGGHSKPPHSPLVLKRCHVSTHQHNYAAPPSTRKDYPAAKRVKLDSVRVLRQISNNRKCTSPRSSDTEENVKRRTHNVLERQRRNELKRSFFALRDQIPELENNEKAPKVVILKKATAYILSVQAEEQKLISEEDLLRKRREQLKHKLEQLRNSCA
Sequence of Transcriptional activator Myb (Homo sapiens) (P10242 whole entry, looked up): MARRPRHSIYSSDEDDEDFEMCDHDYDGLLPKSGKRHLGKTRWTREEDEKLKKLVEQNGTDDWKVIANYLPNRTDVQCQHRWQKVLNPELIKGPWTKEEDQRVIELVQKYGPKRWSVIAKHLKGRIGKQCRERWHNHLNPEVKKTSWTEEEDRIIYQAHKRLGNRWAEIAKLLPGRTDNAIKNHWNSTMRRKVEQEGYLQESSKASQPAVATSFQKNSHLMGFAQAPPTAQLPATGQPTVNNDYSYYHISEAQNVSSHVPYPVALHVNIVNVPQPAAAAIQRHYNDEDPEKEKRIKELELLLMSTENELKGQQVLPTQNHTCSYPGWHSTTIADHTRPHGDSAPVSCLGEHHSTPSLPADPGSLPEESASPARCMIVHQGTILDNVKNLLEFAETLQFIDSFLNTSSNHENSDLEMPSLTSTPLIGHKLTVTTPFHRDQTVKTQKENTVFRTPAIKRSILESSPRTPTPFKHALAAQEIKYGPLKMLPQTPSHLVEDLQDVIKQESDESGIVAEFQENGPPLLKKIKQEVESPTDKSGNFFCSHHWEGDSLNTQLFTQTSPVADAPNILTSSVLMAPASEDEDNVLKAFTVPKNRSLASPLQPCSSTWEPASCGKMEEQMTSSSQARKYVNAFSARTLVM
Sequence of Cellular tumor antigen p53 (Homo sapiens) (P04637 whole entry, looked up): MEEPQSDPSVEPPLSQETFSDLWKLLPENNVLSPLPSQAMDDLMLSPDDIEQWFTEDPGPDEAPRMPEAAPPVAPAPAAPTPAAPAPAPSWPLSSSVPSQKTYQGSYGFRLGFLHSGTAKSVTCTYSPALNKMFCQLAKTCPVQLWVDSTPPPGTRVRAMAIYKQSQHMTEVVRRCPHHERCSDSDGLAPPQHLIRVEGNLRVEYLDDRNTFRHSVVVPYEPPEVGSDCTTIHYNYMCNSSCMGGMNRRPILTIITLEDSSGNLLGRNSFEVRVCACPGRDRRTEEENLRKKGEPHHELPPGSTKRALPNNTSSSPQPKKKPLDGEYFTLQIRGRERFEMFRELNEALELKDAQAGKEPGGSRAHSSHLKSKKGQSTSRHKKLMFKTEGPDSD
Sequence of Nuclear respiratory factor 1 (Homo sapiens) (Q16656 whole entry, looked up): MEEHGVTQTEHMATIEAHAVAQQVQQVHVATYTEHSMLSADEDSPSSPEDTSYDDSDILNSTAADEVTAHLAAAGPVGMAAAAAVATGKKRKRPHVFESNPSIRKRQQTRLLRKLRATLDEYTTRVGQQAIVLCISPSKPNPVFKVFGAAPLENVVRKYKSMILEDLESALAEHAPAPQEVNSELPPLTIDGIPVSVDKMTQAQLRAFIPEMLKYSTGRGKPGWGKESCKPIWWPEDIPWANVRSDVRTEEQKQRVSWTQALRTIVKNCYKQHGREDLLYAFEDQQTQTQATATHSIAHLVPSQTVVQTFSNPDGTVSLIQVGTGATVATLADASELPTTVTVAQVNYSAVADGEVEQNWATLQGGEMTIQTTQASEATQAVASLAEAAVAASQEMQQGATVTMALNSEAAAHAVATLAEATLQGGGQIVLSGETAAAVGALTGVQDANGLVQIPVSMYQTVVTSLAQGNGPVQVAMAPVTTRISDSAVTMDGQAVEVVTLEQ
Sequence of Hepatocyte nuclear factor 4-alpha (Homo sapiens) (P41235 whole entry, looked up): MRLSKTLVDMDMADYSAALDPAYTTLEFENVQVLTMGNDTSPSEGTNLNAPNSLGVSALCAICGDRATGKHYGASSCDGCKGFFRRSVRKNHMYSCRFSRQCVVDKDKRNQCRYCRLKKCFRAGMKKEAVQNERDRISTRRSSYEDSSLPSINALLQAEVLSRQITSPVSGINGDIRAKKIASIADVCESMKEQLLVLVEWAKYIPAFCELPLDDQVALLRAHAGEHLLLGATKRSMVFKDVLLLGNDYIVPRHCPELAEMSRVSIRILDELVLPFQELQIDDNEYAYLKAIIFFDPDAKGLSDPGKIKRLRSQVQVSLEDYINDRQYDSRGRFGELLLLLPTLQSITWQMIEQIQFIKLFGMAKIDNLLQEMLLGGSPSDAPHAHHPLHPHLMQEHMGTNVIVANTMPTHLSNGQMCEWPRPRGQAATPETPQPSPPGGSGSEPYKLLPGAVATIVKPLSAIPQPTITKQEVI
Sequence of Bile acid receptor (Homo sapiens) (Q96RI1 whole entry, looked up, the tested form may be a part): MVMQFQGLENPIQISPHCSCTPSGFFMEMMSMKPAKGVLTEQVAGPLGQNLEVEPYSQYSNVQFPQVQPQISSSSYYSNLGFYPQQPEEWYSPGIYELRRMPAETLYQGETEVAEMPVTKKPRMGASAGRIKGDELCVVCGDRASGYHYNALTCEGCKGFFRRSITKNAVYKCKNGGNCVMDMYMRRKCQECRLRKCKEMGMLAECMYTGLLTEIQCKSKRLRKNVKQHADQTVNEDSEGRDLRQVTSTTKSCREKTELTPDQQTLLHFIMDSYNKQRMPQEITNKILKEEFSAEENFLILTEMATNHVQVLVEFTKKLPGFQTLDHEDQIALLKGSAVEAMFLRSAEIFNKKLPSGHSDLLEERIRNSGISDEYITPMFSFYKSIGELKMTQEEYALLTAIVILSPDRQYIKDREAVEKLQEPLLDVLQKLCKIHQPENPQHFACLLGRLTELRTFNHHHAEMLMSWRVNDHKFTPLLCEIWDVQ
Sequence of Oxysterols receptor LXR-beta (Homo sapiens) (P55055 whole entry, looked up, the tested form may be a part): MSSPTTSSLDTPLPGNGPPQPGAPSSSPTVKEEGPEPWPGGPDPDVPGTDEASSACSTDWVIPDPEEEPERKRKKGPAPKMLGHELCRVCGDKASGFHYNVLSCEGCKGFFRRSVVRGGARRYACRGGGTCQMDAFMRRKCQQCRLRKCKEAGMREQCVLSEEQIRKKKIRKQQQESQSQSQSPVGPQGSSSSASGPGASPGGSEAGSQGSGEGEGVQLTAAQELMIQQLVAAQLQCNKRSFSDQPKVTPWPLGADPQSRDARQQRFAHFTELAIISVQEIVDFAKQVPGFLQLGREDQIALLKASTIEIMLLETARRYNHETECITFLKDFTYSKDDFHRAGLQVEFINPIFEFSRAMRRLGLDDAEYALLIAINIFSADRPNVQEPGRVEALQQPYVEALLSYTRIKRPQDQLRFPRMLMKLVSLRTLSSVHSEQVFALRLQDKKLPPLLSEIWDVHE

CCCCCCCCN(C)CCCCCCCC
not listed: [17] | [18] | [19]
inactive: all other assays above

CN(C[C@@H](CC[N+]12CCC(C3CCCCC3)(CC1)CC2)c1ccc(Cl)c(Cl)c1)C(=O)c1cc(C(F)(F)F)cc(C(F)(F)F)c1
active: [13] 23.5 µM | [14] 14.3 µM | [15] 31.9 µM | [16] 30.4 µM
not listed: [1] | [3] | [4] | [17] | [19]
inactive: all other assays above

Clc1cc(Cl)c2c(c1)N=C1CCCCCN1C2
active: [9] 72.4 µM | [10] 20.8 µM | [12] 50 µM
not listed: [1] | [3] | [4] | [17] | [19]
inactive: all other assays above

CCN(CC)C(=O)c1cc(S(=O)(=O)Cc2ccccc2)c(N2CCC(c3ccccc3)CC2)cc1N(CC)CCN(C)C
active: [10] 3.7 µM | [13] 32.2 µM | [14] 5.11 µM | [15] 12.9 µM | [16] 18.7 µM
inactive: [1] | [2] | [5] | [6] | [7] | [8] | [9] | [12]

COc1cccc([C@H](O)C2CCN(CCc3ccc(F)cc3)CC2)c1OC
active: [10] 140 µM | [12] 100 µM
not listed: [1] | [2] | [3] | [4] | [11] | [17] | [18]
inactive: all other assays above

c1ccc2ccccc2c1
active: [6] 100 µM
inactive: [17] | [2] | [4] | [5] | [6] | [7] | [8] | [9] | [10] | [12] | [13] | [14] | [15] | [16] | [18]
